# KB-3-1 tox = kills parental KB-3-1 adenocarcinoma cells; KB-3-1 viability, CellTiter-Glo ATP luminescence, 72 h; Potency, µM (titrated, usually from 46.1 µM), usual class: cytotoxic; 400,000 tested, 1.4% active; note: % is set by controls: 0 for no effect and ±100 for the full control effect; nearly all actives have a fitted effect of over 60% in size
#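 Multi-concentration cytotoxicity screen in KB-3-1 cells grown in DMEM lacking phenol red with 10% FBS. After 72 h at 37 °C with compound, ATP-dependent luminescence was recorded.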
# ATXN2 expr inh = inhibitors of ATXN2 expression. HEK-293 ATXN2-luciferase reporter, luminescence, 24 h. 360,000 tested, 0.72% active. Potency, µM (doses to about 57 µM), without a hit: at the top dose activity change, negative = inhibition, most hits filed as inhibitors; note: % is set by controls: 0 for no effect and ±100 for the full control effect; nearly all actives have a fitted effect of over 55% in size
#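 ATXN2-luciferase reporter cells (luciferase flanked by upstream and downstream ATXN2 gene portions) were treated 24 h at 37 °C with compounds at up to 57 uM. SteadyGlo luminescence gave expression; GF-AFC fluorescence gave viability.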
# TGFb SMAD3 inh = TGF-b pathway inhibition | HepG2 CAGA-GFP TGF-b/SMAD3 reporter, GFP fluorescence, 18 h; TGF-beta stimulated, 500 pg/mL final | Potency, µM (doses to about 46.1 µM), for the others: at the top dose activity, negative = inhibition, most hits filed as inhibitors | 410,000 tested, 1.2% active | AID 588855; note: % is set by controls: 0 for no effect and ±100 for the full control effect; nearly all actives have a fitted effect of over 65% in size
#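 HEPG2 CAGA-GFP cells (1000/well, DMEM with 1% FBS) were pre-incubated 2 h at 37 degrees C, given compound by pin tool, then stimulated with TGF-beta at 500 pg/mL final for 18 h before per-cell GFP fluorescence imaging.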
# S2 tox = viability counter-screen for ATXN expression inhibitors; AID 651635; S2 cells (HEK-293 line with an ATXN2-luciferase reporter) viability, CellTiter-Fluor protease fluorescence, 24 h; 400,000 tested, 0.49% active; Potency, µM (doses to about 56.7 µM), most hits filed as cytotoxic; note: nearly all actives have a fitted effect of over 40% in size
# HepG2 tox = counter-screen for TGF-b inhibitors: cytotoxicity in HepG2 cells | HepG2 CAGA-GFP viability, ATP luminescence, 18 h | Potency, µM (titrated, usually from 46.1 µM), for inactives: at the highest dose activity change, negative = cytotoxicity, usual class: cytotoxic | 410,000 tested, 0.76% active | AID 588856
#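 CellTiter-Glo luminescence gave cytotoxicity after 18 hours at 37 degrees C. The cells were HepG2 CAGA-GFP in 1% FBS DMEM, stimulated with 500 pg/mL TGF-beta after compound addition. %Activity was normalised to no-cell wells (complete cell-killing) and DMSO (no toxicity), and curves were fitted and classified.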
# KB-V1 MDR tox = KB-V1 MDR subline cytotoxicity. KB-V1 MDR cells viability, CellTiter-Glo, 72 h. Potency, µM (doses to about 46.1 µM), actives largely listed as cytotoxic. 400,000 tested, 3.4% active. AID 1347076; note: % is set by controls: 0 for no effect and ±100 for the full control effect; nearly all actives have a fitted effect of over 60% in size
#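 KB-V1 MDR subline cells in DMEM (phenol-red free, 10% FBS) exposed to compounds in qHTS concentration series for 72 h at 37 degrees C. Viability read by CellTiter-Glo luminescence; concentration-effect curves fitted after normalization and correction.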
# * marks the source's active call; other numbers are inactive results; i = inactive; ? = inconclusive; . = no result shown. In the library only some 5.9% were active in any assay of this set; here they are far more common. Calls come from the whole dose curve; as a rule, active = well fitted curve in the direction sought with a large enough effect; inconclusive = small, poorly fitted or top-dose-only effect, or another doubt; inactive = no such curve, though single readings can be large; an effect the other way counts as inactive or inconclusive. Potency is the fitted concentration of half-maximal effect.
SMILES,KB-3-1 tox,ATXN2 expr inh,TGFb SMAD3 inh,S2 tox,HepG2 tox,KB-V1 MDR tox
Cc1ccc(SC(C)C(=O)Nc2ccc(S(=O)(=O)N3CCOCC3)cc2)cc1 (stereo not given),i,-2%,4%,i,-4%,12µM*
Nc1c(Cl)cc(C2=NCCn3nc4ccccc4c32)cc1Cl,6.5µM*,-8%,3%,i,-3%,21µM*
CCOc1ccc(-c2[nH]ncc2-c2ccc(Cl)cc2)c(O)c1,i,.,?,?,-55%,i
COc1ccc(CNCCC(c2ccc(F)cc2)c2ccc(OC)cc2)cc1 (stereo not given),23µM*,-14%,?,i,-97%,?
O=c1c(Br)ccc(Br)cc1Br,6.5µM*,6µM*,1.6µM*,7.5µM*,4µM*,i
O=C(C[n+]1cc(Br)cc(Br)c1)c1ccc2ccccc2c1,i,.,3%,.,13%,i
CCOC(=O)N1CCN(C(=O)CN(c2cccc(C)c2)S(=O)(=O)c2ccc(C)cc2)CC1,i,-6%,-23%,i,4%,?
N=C1S/C(=C\c2ccc(-c3cccc(Cl)c3)o2)C(=O)N1c1nccs1,7.3µM*,3.5µM*,?,5.6µM*,2%,?
O=C1/C(=C\c2cccc([N+](=O)[O-])c2O)SC(=S)N1Cc1ccccc1,?,?,10µM*,?,-42%,i
COc1ccc(NC(=O)CN(C)S(=O)(=O)c2ccc(C(=O)N3CCOCC3)s2)cc1,i,2%,-10%,i,-6%,i
c1ccc(C2C3=C(Nc4ncnn42)c2ccccc2CCC3)cc1 (stereo not given),i,0%,4%,i,-5%,18µM*
COc1cc(OC)cc(C(=O)O/N=C(\N)c2ccccn2)c1,i,.,3%,i,-4%,i
COc1cc(C(=O)NC(=S)Nc2ccc([N+](=O)[O-])cc2C)cc(OC)c1OC,i,0%,-7%,i,-23%,2.1µM*
CCn1c(CNC(=O)c2cccs2)nnc1SCC(=O)NCCc1ccccc1,i,-11%,-12%,i,-5%,i
COc1cc(OC)cc(C(=O)NC(=S)N2CCCCCC2)c1,i,-7%,3%,i,-14%,18µM*
COc1cc(CN2CCN(c3cccc(C)c3C)CC2)cc(OC)c1O,i,-4%,3%,i,-17%,18µM*
CN(C)CCN(Cc1ccsc1)c1ccccn1,.,1%,.,i,.,.
CC(C)c1cc(C(=O)NCc2ccc(F)cc2)no1,.,.,.,.,-3%,.
COc1cccc(N2CCN(C(=O)C3CCN(S(=O)(=O)c4cn(C)cn4)CC3)CC2)c1,.,.,14%,.,0%,.
COc1ccc(S(=O)(=O)c2c(SC)nn(CC(=O)Nc3ccc(C)c(Cl)c3)c2N)cc1,i,?,7.1µM*,?,5%,i
COc1ccc(-c2csc(Cc3nnc(N4CCOCC4)n3-c3ccccc3)n2)cc1,i,0%,-23%,i,-31%,18µM*
CCC(C)[C@H](N)C(=O)N[C@H]1CCC2C3CC=C4C[C@@H](O)CC[C@]4(C)C3CC[C@@]21C (stereo not given in full),i,.,?,?,16µM*,i
FC(F)(F)c1nc(-c2cccnc2)ncc1-c1nnnn1-c1ccccc1,i,-22%,12%,i,-11%,i
COc1cc(C(=O)Nc2ccc(S(=O)(=O)N3CCc4ccccc43)cc2)cc(OC)c1OC,?,18%,10%,i,-4%,5.8µM*
O=C(c1ccccc1)c1ccccn1,i,4%,-1%,i,-3%,i
Cc1ccc(-c2noc(-c3cccnc3N(C)Cc3ccc(Cl)cc3)n2)cc1,i,11%,-17%,i,-3%,i
CCOC(=O)c1c(-c2ccccc2)csc1NC(=O)CSc1nc(N)cc(N)n1,6.5µM*,-14%,?,i,0%,3.3µM*
CCCCNS(=O)(=O)CCNCCc1ccccc1,i,6%,3%,i,-1%,i
CC1CCN(CC[S-])CC1.O.O.[Cl][Pt],13µM*,.,?,.,-75%,?
